Values joined by “and” are separate entries in the source; they are usually repeats but may differ in a detail not shown here. Equal entries are not always repeated. Inconclusive results are not listed. A call without a number means that no potency is given here. Active and inactive are the calls of the source. Calls follow the shape of the dose curve; as a rule, active = well fitted inhibition curve with a large enough effect; inconclusive = small, poorly fitted or top-dose-only effect; inactive = no such curve, though single readings can be large or run the other way.

Tested on in the first assay: not listed separately
The assay is described as follows: ZIKV-mCherry secondary qHTS for Zika virus inhibitors (AID 1347158). Also: top concentration of the series differs between compounds. The conditions noted are these: Vero cells, ZIKV-mCherry infection imaging, 48-72 h; series mostly up to 49.2 µM. The essentials:
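After overnight seeding at 37 °C, Vero cells receive compound and then ZIKV-mCherry (MOI 1). Following 48-72 h infection, cells are fixed, counterstained with Hoechst, and imaged; percent infected cells is derived from an mCherry intensity cut-off of 450 RFU.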
Background: Quantitative high-throughput screening tests each substance at several concentrations.
Turning to `Cc1c(C2(c3cc(C(C)C)c(O)c(Br)c3C)OS(=O)(=O)c3ccccc32)cc(C(C)C)c(O)c1Br`, the Potency entry is “inactive”. On the same count and under the same terms, to `O=C(O)c1c(Br)c(Br)c(Br)c(Br)c1C1c2ccc(O)cc2Oc2cc(O)ccc21` belongs “inactive”; to `O=C(O)c1ccccc1-c1c2cc(I)c(=O)c(I)c-2oc2c(I)c(O)c(I)cc12`, “inactive”.

For the compound `COc1ccc(NS(=O)(=O)c2ccc3c(c2)[C@H]2C=CC[C@H]2[C@@H](c2ccc(C(=O)O)cc2)N3)cc1`, the Potency result was “inactive”. Turning to `Cc1ccc(NC(=O)c2ccc3c(O)c(S(=O)(=O)c4ccccc4)c(=O)[nH]c3c2)cc1Cl`, the Potency entry was “inactive”. For the compound `O=c1c(O)cc(C2Oc3cc(O)cc(O)c3CC2O)cc2c(C3Oc4cc(O)cc(O)c4CC3O)cc(O)c(O)c12` (stereo not drawn), the Potency result was “inactive”.

As for `COc1ccc2c(c1)Oc1nc(-c3ccc(C)s3)nc(SCC(=O)Nc3cccc(C(=O)O)c3)c1C2`, the Potency result is “inactive”.

Tested on in another assay: not listed separately
The experiment in a line: Confirmatory screen NINDS Rhodamine qHTS for Zika virus inhibitors (AID 1347161). Also: nearly all actives have a fitted effect of over 60% in size. Also: potency is read from the fitted curve at half-maximal effect. The conditions noted are these: purified enzyme assay, Rhodamine110 substrate fluorescence, 15 min; series mostly up to 114 µM. The essentials:
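Kinetic fluorescence (Ex 480 nm, Em 540 nm) over 15 min with 1.5 microM Rhodamine110 peptide and 25 nM linked protease.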
Consider `CCOC(=O)c1c(-c2ccccc2)csc1NC(=O)c1cc(-c2ccc(Cl)cc2)on1`, for which the Potency entry is “inactive”.

Regarding `CCCCOC(=O)c1ccc(NC(=O)c2ccc3c(c2)CCN3S(=O)(=O)c2ccccc2)cc1`, the Potency result is “inactive”. Same read-out and setting: to `CCOC(=O)c1ccc(N2C(=O)c3n[nH]c(-c4cccs4)c3C2c2ccc(Cl)cc2Cl)cc1` (stereo not drawn) belongs 25.1 µM (active); to `O=C(Nc1ccc(C(=O)Nc2ccc(C(=O)Nc3ccc(S(=O)(=O)O)c4cc(S(=O)(=O)O)cc(S(=O)(=O)O)c34)cc2)cc1)Nc1ccc(C(=O)Nc2ccc(C(=O)Nc3ccc(S(=O)(=O)O)c4cc(S(=O)(=O)O)cc(S(=O)(=O)O)c34)cc2)cc1`, 2.24 µM (active) and 1.26 µM (active). Regarding `CCOC(=O)c1ccccc1NC(=O)CSc1ccc(-c2sc(-c3ccccc3)nc2C)nn1`, the Potency entry is “inactive”.

`O=C(O)c1c(Br)c(Br)c(Br)c(Br)c1C1c2ccc(O)cc2Oc2cc(O)ccc21`: the Potency is 0.891 µM (active).

Regarding `CCOC(=O)c1ccc(NC(=O)c2nc(SCc3ccccc3F)ncc2Cl)cc1`, the Potency result was “inactive”. Same read-out and setting: with `O=C(O)c1nc2cc(Cl)c(Cl)cc2[nH]c1=O` the entry was “inactive”; with `Cc1ccc(OCC(=O)Nc2ccccc2C(=O)OCc2cc(=O)n3nc(C4CC4)sc3n2)cc1`, “inactive”. With `CCOC(=O)c1ccc(CN(Cc2ccccc2C)S(=O)(=O)c2ccc(F)c(C(=O)Nc3cccc(OC)c3)c2)cc1`, the Potency result was “inactive”. Still for that read-out and setting: to `O=C(O)c1ccccc1-c1c2cc(I)c(=O)c(I)c-2oc2c(I)c(O)c(I)cc12` belongs 3.16 µM (active); to `CC(C)c1ccc(Nc2sc(C(=O)c3ccccc3)c(N)c2S(=O)(=O)c2ccccc2)cc1`, “inactive”; to `CCOC(=O)c1ccc(CN(Cc2ccc(F)cc2)S(=O)(=O)c2ccc(F)c(C(=O)Nc3ccccc3C(F)(F)F)c2)cc1`, “inactive”. Regarding `O=C(Nc1cc(C(=O)Nc2ccc(S(=O)(=O)O)cc2S(=O)(=O)O)cc(C(=O)Nc2ccc(S(=O)(=O)O)cc2S(=O)(=O)O)c1)Nc1cc(C(=O)Nc2ccc(S(=O)(=O)O)cc2S(=O)(=O)O)cc(C(=O)Nc2ccc(S(=O)(=O)O)cc2S(=O)(=O)O)c1`, the Potency was 2.24 µM (active) and 2 µM (active). In the case of `COc1ccc(NS(=O)(=O)c2ccc3c(c2)[C@H]2C=CC[C@H]2[C@@H](c2ccc(C(=O)O)cc2)N3)cc1`, the Potency is 3.16 µM (active).

For `COc1ccc(OC)c(Nc2sc(C(=O)c3ccccc3)c(N)c2S(=O)(=O)c2ccccc2)c1`, the Potency result is “inactive”. On to `COc1ccc(S(=O)(=O)c2c(Nc3ccc(C)cc3)sc(C(=O)c3ccc4c(c3)OCO4)c2N)cc1`, for which the Potency result is “inactive”. Turning to `O=C(Nc1ccccc1C(=O)OCc1cc(=O)n2nc(C3CC3)sc2n1)c1cccc(Cl)c1`, the Potency entry is “inactive”. Regarding `CC(=O)Nc1ccc(S(=O)(=O)O)c2cc(S(=O)(=O)O)c(N=Nc3ccc(N=Nc4ccc(S(=O)(=O)O)cc4)c4ccc(S(=O)(=O)O)cc34)c(O)c12`, the Potency is 2.51 µM (active). With `CC(C)c1nn2c(=O)cc(COC(=O)c3ccccc3NC(=O)c3cccc(Cl)c3)nc2s1`, the Potency result was “inactive”. In the case of `O=C(CNC(=O)c1ccccc1F)OCc1cc(=O)n2nc(C3CCCCC3)sc2n1`, the Potency result is “inactive”. Same read-out and setting: to `COc1ccc2c(c1)Oc1nc(-c3ccc(C)s3)nc(SCC(=O)Nc3cccc(C(=O)O)c3)c1C2` belongs 5.62 µM (active). Still for that read-out and setting: to `CCOC(=O)c1ccc(N2C(=O)c3n[nH]c(-c4cccs4)c3C2c2ccc(C(C)(C)C)cc2)cc1` (stereo not drawn) belongs 15.8 µM (active); to `O=C(Nc1ccc(C(=O)OCc2cc(=O)n3nc(C4CC4)sc3n2)cc1)c1ccc(F)cc1`, “inactive”; to `O=C(Nc1ccc(C(=O)OCc2cc(=O)n3nc(C4CC4)sc3n2)cc1)c1cccc(F)c1`, “inactive”. Still for that read-out and setting: with `CC(Oc1ccccc1)C(=O)Nc1ccc(C(=O)OCc2cc(=O)n3nc(C(C)C)sc3n2)cc1` (stereo not drawn) the entry was “inactive”. As for `CCCCc1nn2c(=O)cc(COC(=O)c3ccc(NC(=O)c4cccs4)cc3)nc2s1`, the Potency result is “inactive”.

The next assay relates to Zika virus NS2B-NS3 protease (linked). The assay is described as follows: 384 well plate NINDS AMC confirmatory qHTS for Zika virus inhibitors (AID 1347163). Also: nearly all actives have a fitted effect of over 50% in size. Also: potency is read from the fitted curve at half-maximal effect. The conditions noted are these: Recombinant NS2B-NS3 protease, Ac-VKTGKR-AMC fluorescence; series mostly up to 1 mM. Put shortly: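 Linked protease 5/30/60 nM final; cpds up to 1 mM final, ~15 min preinc. Substrate Ac-VKTGKR-AMC 30 microM final. RT, dark, 25 min; FI ex 355/em 460; normalized to no-enzyme/no-inhibitor ctrls.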
With `Nc1c(N=Nc2ccc([N+](=O)[O-])cc2)c(S(=O)(=O)O)cc2cc(S(=O)(=O)O)c(/C=C/c3ccccc3)c(O)c12`, the Potency was 79.4 µM (active).

Regarding `O=C(OCc1cc(=O)n2nc(C3CC3)sc2n1)c1ccc(NC(=O)c2ccccc2Cl)cc1`, the Potency entry is “inactive”. As for `Cc1c(C2(c3cc(C(C)C)c(O)c(Br)c3C)OS(=O)(=O)c3ccccc32)cc(C(C)C)c(O)c1Br`, the Potency was 126 µM (active). On to `O=C(Nc1ccc(C(=O)Nc2ccc(C(=O)Nc3ccc(S(=O)(=O)O)c4cc(S(=O)(=O)O)cc(S(=O)(=O)O)c34)cc2)cc1)Nc1ccc(C(=O)Nc2ccc(C(=O)Nc3ccc(S(=O)(=O)O)c4cc(S(=O)(=O)O)cc(S(=O)(=O)O)c34)cc2)cc1`, for which the Potency was 39.8 µM (active).

As for `CCS(=O)(=O)c1cccc(C(=O)Nc2ccc(-c3nc4ccccc4s3)c(O)c2)c1`, the Potency result was “inactive”. For the compound `O=C(O)c1c(Br)c(Br)c(Br)c(Br)c1C1c2ccc(O)cc2Oc2cc(O)ccc21`, the Potency was 14.1 µM (active).

Turning to `N#C/C(=C\c1ccc(-c2cc(Cl)ccc2Cl)o1)C(=O)Nc1ccccc1C(=O)O`, the Potency was 20 µM (active).

For the compound `O=C(O)c1ccccc1-c1c2cc(I)c(=O)c(I)c-2oc2c(I)c(O)c(I)cc12`, the Potency was 56.2 µM (active). In the case of `O=C(Nc1cc(C(=O)Nc2ccc(S(=O)(=O)O)cc2S(=O)(=O)O)cc(C(=O)Nc2ccc(S(=O)(=O)O)cc2S(=O)(=O)O)c1)Nc1cc(C(=O)Nc2ccc(S(=O)(=O)O)cc2S(=O)(=O)O)cc(C(=O)Nc2ccc(S(=O)(=O)O)cc2S(=O)(=O)O)c1`, the Potency was 8.91 µM (active) and 7.08 µM (active).

Take `COc1ccc(NS(=O)(=O)c2ccc3c(c2)[C@H]2C=CC[C@H]2[C@@H](c2ccc(C(=O)O)cc2)N3)cc1`: the Potency is 79.4 µM (active).

Consider `Cc1ccc(NC(=O)c2ccc3c(O)c(S(=O)(=O)c4ccccc4)c(=O)[nH]c3c2)cc1Cl`, for which the Potency is 282 µM (active).

For `O=c1c(O)cc(C2Oc3cc(O)cc(O)c3CC2O)cc2c(C3Oc4cc(O)cc(O)c4CC3O)cc(O)c(O)c12` (stereo not drawn), the Potency was 7.94 µM (active). Still for that read-out and setting: to `CC(=O)Nc1ccc(S(=O)(=O)O)c2cc(S(=O)(=O)O)c(N=Nc3ccc(N=Nc4ccc(S(=O)(=O)O)cc4)c4ccc(S(=O)(=O)O)cc34)c(O)c12` belongs 22.4 µM (active); to `CCOC(=O)c1ccc(N2C(=O)c3n[nH]c(-c4cccs4)c3C2c2ccc(C(C)(C)C)cc2)cc1` (stereo not drawn), “inactive”.

The values are drawn from PubChem BioAssay (NCATS).
